Screens: PubChem, National Center for Advancing Translational Sciences (NCATS)
D2 ag-1: human D2 receptor agonism in beta-arrestin assay | 0.084% of 360,000 active | activation, % (test concentration not listed) | P14416 | DiscoveRx PathHunter D2 beta-arrestin, luminescence, 90 min; 100% = 57 uM dopamine signal; in the data active = activation above about 40%
Target sequence (P14416 whole entry, looked up): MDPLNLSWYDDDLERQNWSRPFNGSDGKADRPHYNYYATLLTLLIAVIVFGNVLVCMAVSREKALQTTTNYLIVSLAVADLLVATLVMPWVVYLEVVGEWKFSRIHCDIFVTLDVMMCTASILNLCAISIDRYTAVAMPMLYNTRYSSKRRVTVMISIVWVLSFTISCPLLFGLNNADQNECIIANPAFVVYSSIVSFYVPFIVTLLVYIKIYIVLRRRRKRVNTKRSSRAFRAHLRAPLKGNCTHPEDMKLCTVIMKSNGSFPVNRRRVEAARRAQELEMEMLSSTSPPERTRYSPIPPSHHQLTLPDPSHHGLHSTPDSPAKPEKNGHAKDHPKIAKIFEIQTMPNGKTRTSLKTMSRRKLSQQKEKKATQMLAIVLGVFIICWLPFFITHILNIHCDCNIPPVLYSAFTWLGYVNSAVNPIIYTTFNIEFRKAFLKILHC
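Agonist mode: compounds alone added to overnight-plated D2 PathHunter cells for 90 min at 37 C, with 57 uM final dopamine (EC100) defining full response. Beta-arrestin recruitment detected by chemiluminescent reagent, read after 1 h at ambient temperature.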
D2 PAM-1: human D2 receptor positive allosteric modulation | DiscoveRx D2 beta-arrestin cells, luminescence, 90 min; 100% = 57 uM dopamine signal | potentiation, % (test concentration not listed) | 0.23% of 360,000 active; in the data active = potentiation above about 50%
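PathHunter beta-arrestin assay in DiscoveRx D2 cells. Compounds were added with an EC20 of dopamine (50 nM final) for 90 min at 37 deg C. Luminescence was read 1 h after detection reagent, with 57 uM dopamine as the EC100 control.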
D2 antagonist: antagonists of human D2 dopamine receptor; P14416; HEK293 TREx D2 cells, calcium flux, dopamine EC80; 2% of 340,000 active; inhibition, % at 10 µM; in the data active = inhibition above about 30%; inactive = below that, where a call was filed
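Dopamine at EC80 is the agonist stimulus; test compounds precede it by 180 s. Calcium flux read kinetically in a force-coupled, inducible HEK293 T-REx D2 cell line.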
D2 PAM-2: positively modulates the human D2 dopamine receptor allosterically; HEK293 T-REx D2, calcium flux, EC20 dopamine potentiation; potentiation, % at 10 µM; 0.34% of 340,000 active; AID 485347;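 active = potentiation over 3 SD above the plate norm, cut at about 30% in these data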
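Potentiation of an EC20 dopamine calcium response measured kinetically over 180 s, after a preceding 180 s compound-only read flagging agonists. Cells: inducible Hek293 Trex D2 line, 4000/well, cultured overnight at 30 C before dye loading.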
D2 ag-2: activates the human D2 dopamine receptor. 0.53% of 340,000 active. activation, % at 2 µM. HEK293 T-REx D2 cells, calcium flux agonist mode;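 active = activation over 3 SD above normal in the single-dose calcium agonist read, cut at about 30% in these data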
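Tetracycline-induced HEK293 Trex cells with D2 receptor force-coupled to calcium signaling, plated overnight at 30 C and loaded with no-wash calcium dye. Calcium flux read kinetically for 180 s after compound addition; responses flag agonists.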
Numbers stand for hits; . = inactive; ? = inconclusive; / = no result shown. Compounds with a hit are over-represented: about 2.4% of the library has one in this group of screens.

SMILES | D2 ag-1 | D2 PAM-1 | D2 antagonist | D2 PAM-2 | D2 ag-2
Cc1ccc(NC(=O)/C=C/c2cccc(C(F)(F)F)c2)cc1 | . | . | 68.5 | . | .
O=C1C=C(c2cccc3c2Oc2ccccc2S3)C[C@@H](c2ccc(Cl)cc2)C1 | . | . | . | . | .
CN(C)c1ccc(/C=N/NC(=O)C(O)(c2ccccc2)c2ccccc2)o1 | . | . | 33 | . | .
COCCN(C(=O)C1=COCCO1)c1c(N)n(Cc2ccccc2)c(=O)[nH]c1=O | . | . | . | . | .
CCOC(=O)CNC(=O)c1cc(OC)cc(OC)c1 | . | . | 39 | / | .
Cc1oc(C)c2c(=O)cc(-c3ccc4c(c3)OCO4)cc(OC(=O)c3ccccc3Br)c12 | / | / | / | . | .
Cc1ccc(C)c(Cn2nnc(C(=O)NCc3ccc(Cl)cc3Cl)c2N)c1 | / | / | / | . | .
CCCn1c(=O)c2sccc2n2c(CCCC(=O)Nc3ccccc3OCC)nnc12 | / | / | / | . | .
O=C(O)CC1SC(=Nc2ccccc2)N(c2ccccc2)C1=O (stereo not given) | . | . | 43 | . | .
CCOCCCn1c(SCC(=O)NCc2ccccc2)nc2c(sc3ccccc32)c1=O | / | / | / | . | .
O=C(NC1CCCC1)C(c1ccc(Cl)cc1)N1CCOCC1 (stereo not given) | . | . | 32 | . | .
O=C(O)/C(=C/c1ccco1)NC(=O)c1ccccc1 | . | . | 34 | . | .
CC1(OC(=O)C2CCCC2)C(=O)C=C2C=C(c3ccsc3)N(C3CCCC3)C=C2C1=O (stereo not given) | . | . | 37 | . | .
O=C(CN1CCN(c2ccccn2)CC1)Nc1ccccc1C(=O)Nc1ccccc1 | . | . | . | . | .
COc1cccc(Nc2nc(=O)[nH]nc2C)c1 | . | . | 34.2 | / | .
COc1ccc(CNC(=O)Nc2cc(C)ccc2C)cc1 | . | . | . | . | .
CCOCCCn1c(SCC(=O)OCC)nc2c(sc3ccccc32)c1=O | / | / | / | . | .
O=C(Nc1ccc(F)cc1)Nc1csc2c1CCCC2 | / | / | / | . | .
CC1(C)CC(=O)c2cc(C(=O)Nc3ccc(Br)cc3)c(=O)[nH]c2C1 | / | / | / | . | .
COc1ccc(CNCC(O)COc2cccc3c2OC(C)(C)C3)cc1 (stereo not given) | . | . | 44 | . | .
COc1cc(C(=O)NCC(c2cccs2)N(C)C)cc(Cl)c1OC(C)C (stereo not given) | . | . | 34.5 | . | .
OC(c1cccc(Cl)c1)c1nccc2ccccc12 (stereo not given) | . | . | . | . | .
O=C(c1cccs1)N1CCN=C1SCc1ccccc1F | . | . | . | . | 33
COC(=O)c1cc(NC(=O)CN(c2cccc(OC)c2)S(=O)(=O)c2ccccc2)ccc1Cl | . | . | . | . | .
CCOC(=O)c1ccccc1NC(=O)CSc1nnc(CC)n2c1cc1occc12 | / | / | / | . | .
SMILES | D2 ag-1 | D2 PAM-1 | D2 antagonist | D2 PAM-2 | D2 ag-2
COCCCNCCCCOc1ccccc1-c1ccccc1 | . | . | 89.4 | . | .
Cc1cc(O)ccc1C1(c2ccc(O)cc2C)OC(=O)c2ccccc21 | . | . | . | . | .
Cc1ccc(N(CC(=O)NCc2ccc(F)cc2)S(=O)(=O)c2cccs2)cc1 | . | . | 46 | . | .
Cc1ccc(Cl)cc1NC(=O)Nc1cccc(OCc2cc(=O)n3ccccc3n2)c1 | / | / | / | . | .
COc1ccc(-c2nnc(SCCC(=O)O)n2C)cc1OC | . | . | 34.4 | . | .
O=C(NC1CCCC1)c1cc(-c2ccccc2Cl)on1 | . | . | 49.8 | . | .
COC(=O)c1ccccc1NC(=O)CSc1nc2sc3c(c2c(=O)[nH]1)CCCC3 | / | / | / | . | .
O=C(CNC(=O)c1ccccc1)N/N=C/c1cn[nH]c1-c1ccccc1 | . | . | . | . | .
CC(C)(C)OC(=O)N1CCC(c2c(C(=O)O)cnn2-c2ccccc2Cl)CC1 | . | . | . | . | .
O=C(CCc1ccc(Oc2cc([N+](=O)[O-])cc([N+](=O)[O-])c2)cc1)Nc1cccc(Cl)c1 | ? | 64 | . | . | .
Cc1oc2ncn(C)c(=O)c2c1C(=O)NCCCN1CCCC(C)C1 (stereo not given) | / | / | / | . | /
O=C(c1cc(Br)ccc1OC(F)F)N1CCN2CCCC2C1 (stereo not given) | . | . | 33 | . | .
O=C(CSc1nc(=O)n(Cc2ccco2)c2c1CCC2)NCc1ccccc1 | / | / | / | . | .
O=C(NCCCN1CCCCC1)c1ccc(CS(=O)c2ccc(F)cc2)o1 (stereo not given) | . | . | 32 | . | .
CC(NC(=O)C1CCN(S(=O)(=O)c2ccc3c(c2)oc(=O)n3C)CC1)c1ccccc1 (stereo not given) | / | / | / | . | .
